# Over roughly 33,000 sequences, “E-score (-0.5 to 0.5)” has its median near -0.054; the highest 2% begin near 0.35. Shown is part of a subset that was picked to be rich in the highest values.
# Target: T1, Stb5 (UniProt P38699)
# T1 sequence: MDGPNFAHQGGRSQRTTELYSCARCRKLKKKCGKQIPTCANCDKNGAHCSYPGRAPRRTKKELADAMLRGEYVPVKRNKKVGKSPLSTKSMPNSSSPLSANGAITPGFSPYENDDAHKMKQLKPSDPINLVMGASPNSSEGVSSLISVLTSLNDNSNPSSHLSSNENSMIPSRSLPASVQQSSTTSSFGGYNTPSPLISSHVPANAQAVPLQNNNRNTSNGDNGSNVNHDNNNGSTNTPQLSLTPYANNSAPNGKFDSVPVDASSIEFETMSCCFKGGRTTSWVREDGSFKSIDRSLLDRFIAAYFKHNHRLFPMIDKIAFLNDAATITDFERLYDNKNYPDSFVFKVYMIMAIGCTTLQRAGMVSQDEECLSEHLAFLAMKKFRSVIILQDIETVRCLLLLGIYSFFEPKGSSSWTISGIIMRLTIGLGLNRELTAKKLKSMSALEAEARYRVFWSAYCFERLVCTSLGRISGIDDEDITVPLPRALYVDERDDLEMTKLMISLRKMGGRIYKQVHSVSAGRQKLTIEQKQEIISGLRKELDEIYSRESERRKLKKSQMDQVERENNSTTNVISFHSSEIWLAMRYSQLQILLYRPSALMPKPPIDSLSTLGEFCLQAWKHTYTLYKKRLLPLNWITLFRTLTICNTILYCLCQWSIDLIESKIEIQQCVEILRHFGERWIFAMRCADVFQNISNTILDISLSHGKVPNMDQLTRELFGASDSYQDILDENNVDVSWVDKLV
# Assay: PBM E-score (8-mer binding enrichment) (E-score (-0.5 to 0.5)); higher = stronger / more preferred TF binding
# Conditions: protein concentration: 200 nM; construct: GST-full length
# Description: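 Universal 'all 10-mer' protein binding microarrays (Agilent AMADID 015681) probed with GST-tagged S. cerevisiae TFs (full-length or DBD) made by in vitro transcription/translation (PURExpress), about 100-200 nM. Bound TF was detected with fluorescent anti-GST. Each ungapped 8-mer (which stands for itself and its reverse complement) is scored by the PBM enrichment score (E-score), a modified Wilcoxon-Mann-Whitney statistic from -0.5 to +0.5, computed with the Universal PBM Analysis Suite. Scale: above 0.35 generally sequence-specific binding.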
row,Sequence,PBM E-score
1,CCTTTTGA,-0.106
2,ACCCTGCG,-0.165
3,AAGCGCCA,-0.0397
4,CTAAGGCA,-0.101
5,CACCGTTA,0.367
6,CGCTCTAC,-0.0196
7,GTAGGCAA,-0.246
8,ATCACCTG,0.0314
9,CCCCGTGC,0.375
10,CGAGTTTC,-0.0887
11,ATAACTCC,0.429
12,AAAGTCTC,-0.145
13,ACCACCTA,-0.134
14,AGACCGCT,0.345
15,CTCGGACA,0.233
16,AATCCCGT,0.419
17,ACGGTGTC,0.408
18,AGCGGCAG,0.276
19,AATGTCCG,0.438
20,CTGGCAAA,-0.24
21,ACCTTCAA,-0.0982
22,CACCGAGA,0.151
23,ACTACAGT,-0.24
24,AGAATCTG,-0.0539
25,TATCCTAA,-0.109

row,Sequence,PBM E-score
1,ATAATACA,0.0704
2,CGACCGCC,0.255
3,CGTCGGAC,0.38
4,AACGCCTT,-0.00961
5,ACACCGTA,0.346
6,CGGTATAG,0.179
7,CCCTATAG,-0.104
8,CTGCATCA,-0.327
9,AAAGCGCG,0.121
10,ATCTCCCG,0.124
11,CAGCGGGG,0.358
12,AATACTCC,0.173
13,CGGCCGAC,0.205
14,AGTGCCGC,0.381
15,AGGTCGGA,0.326
16,CAGACCGG,0.272
17,ACACCGTG,0.416
18,ATAGCACA,-0.124
19,AGGTGCGA,0.0754
20,CGCCGCGC,0.368
21,TCGGCCCA,0.105
22,GCCCCGCA,0.262
23,CCCGCGGG,0.361
24,ACCCCGCG,0.367
25,ACGGCACA,0.0761

row,Sequence,PBM E-score
1,GCCGCCAA,0.24
2,GTTAACCA,-0.181
3,AATAAGCA,-0.0559
4,GGAGTTAA,0.398
5,CCCGCCCC,0.361
6,CCCATTAG,-0.361
7,ATATCCGG,0.294
8,GCGACTCA,-0.156
9,AGTATTAA,-0.0112
10,ACAGCGTA,-0.0758
11,ACACCGGG,0.417
12,CGGGCCGC,0.195
13,CAACCGTC,-0.0245
14,GCAAAAGA,-0.0404
15,CCCACCGC,0.221
16,CACCCCGA,0.325
17,CAGACCGA,0.174
18,AATTGCCA,-0.27
19,ACACACCG,0.372
20,GATTTGAC,0.0761
21,TGCCGACA,0.298
22,GCTCTTTA,0.0664
23,GGCTATTA,-0.0171
24,TGGACTAA,-0.0846
25,CCCAGGAA,-0.286

row,Sequence,PBM E-score
1,CATCGCCG,0.264
2,ATTATCCC,0.0778
3,AACACCTG,0.179
4,GAACCGAC,0.225
5,CGGTACCA,0.39
6,GTCGGACA,0.385
7,AGGCCACC,-0.188
8,CGCCGAGC,0.261
9,GGACAAAC,0.0886
10,CTCATGCC,-0.103
11,CGGTTTAA,0.155
12,GGGGGTCA,-0.125
13,CGTCCGGA,0.153
14,TTTCAAAA,-0.0616
15,AAATTCGA,0.0745
16,ATTATACG,0.173
17,CTCGGATA,0.0597
18,CGGACGTC,0.0917
19,TCAGCAGA,-0.329
20,ACACCCGT,0.162
21,AACACCCT,-0.128
22,ACACCGAC,0.466
23,GTTAGAAC,0.0768
24,AAATCCCG,0.411
25,AAGAACAT,-0.0596

row,Sequence,PBM E-score
1,AGGTCCGA,0.412
2,GGCGGTCA,0.342
3,TAGCGATA,0.0393
4,AGGGCGCC,-0.0741
5,TATACTCA,-0.245
6,CCAAGCAA,-0.148
7,CTCGGTGA,0.244
8,AGACCCGC,0.36
9,CGCTCCGC,0.164
10,ACCCGGTC,0.204
11,AAGGCCTG,-0.0882
12,AAGTCCGA,0.459
13,TATAGGCA,-0.262
14,AACTCCGT,0.444
15,ACGCTCCG,0.174
16,CGGATTTA,0.452
17,AGAAAAGG,-0.103
18,CCTTATCC,0.00435
19,AGCTAACG,0.00522
20,ATACCGAT,0.353
21,ACCCCAAA,-0.179
22,CTGATTAC,-0.0945
23,GATGCCGC,0.349
24,CAACAATG,-0.0552
25,ATACTCCG,0.371

row,Sequence,PBM E-score
1,GGTCCGAA,0.328
2,GGGTGGTA,-0.0756
3,GGTTCCGA,0.126
4,GAGATTGC,-0.0088
5,AGGCAACC,-0.251
6,AACGCCGG,0.44
7,CCGCCGTC,0.29
8,AACTCCGG,0.436
9,CGCGGGGC,0.321
10,GGGGGATA,0.13
11,ACCCGACG,0.287
12,ACGGCACT,0.427
13,CAGAGGGA,-0.261
14,AGGTGTCC,-0.164
15,AAATACTG,-0.0876
16,CGGACTCC,0.231
17,ACGGACAC,0.215
18,AGCCTTAA,-0.0403
19,CTTCGCCA,0.0018
20,CTAAGCCC,0.324
21,AGCCGTTA,0.0306
22,AGGCGCTA,0.0525
23,ACTCCGTC,0.367
24,CGGTTATA,0.37
25,CCCCCCCA,-0.263

row,Sequence,PBM E-score
1,CTACTCCC,-0.0111
2,AAGTGCGA,0.187
3,GAACCCGC,0.199
4,CCTCCTTC,-0.213
5,AGTCTGGA,0.00288
6,CGGATGTA,0.381
7,AAGGACCA,-0.0213
8,CACCGTCC,0.407
9,AACCGTTA,-0.101
10,AACGGGGT,0.373
11,GAACGTTC,-0.114
12,CACCGTTC,0.368
13,ACGGTGAG,0.141
14,CGGGCATA,0.419
15,CCATGGGC,-0.0701
16,CAGTCGGA,0.292
17,ATATTCCG,0.171
18,AGCCCCGA,0.397
19,GGCCGGAC,0.331
20,GGGATATA,0.272
21,AGACCCCC,-0.165
22,AACGACGT,-0.0504
